# High-throughput results from PubChem BioAssay.
# Rows were chosen to be rich in hits. Some 6.5% of all compounds tested hit in one or more screens of this group.
# HepG2 tox – kills HepG2 cells in TGF-b inhibitor counter-screen | HepG2 CAGA-GFP viability, ATP luminescence, 18 h | Potency, µM (top dose mostly 46.1 µM), inactives show top-dose activity change, negative = cytotoxicity, actives largely listed as cytotoxic | 410,000 tested, 0.76% active | AID 588856; further: potency means the concentration at half of the fitted maximal effect
#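 CellTiter-Glo luminescence gave cytotoxicity after 18 hours at 37 degrees C. The cells were HepG2 CAGA-GFP in 1% FBS DMEM, stimulated with 500 pg/mL TGF-beta after compound addition. %Activity was normalised to no-cell wells (complete cell-killing) and DMSO (no toxicity), and curves were fitted and classified.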
# TGFb SMAD3 inh – TGF-b pathway inhibition; HepG2 CAGA-GFP TGF-b/SMAD3 reporter, GFP fluorescence, 18 h; TGF-beta stimulated, 500 pg/mL final; Potency, µM (top dose mostly 46.1 µM), without a hit: at the top dose activity, negative = inhibition, most hits filed as inhibitors; 410,000 tested, 1.2% active; AID 588855; further: potency means the concentration at half of the fitted maximal effect; on the % scale 0 is the no-effect control and ±100 the full control effect; nearly all actives have a fitted effect of over 65% in size
#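 Read-out: total well GFP (ex488/em500-530) summed from mean per-cell fluorescence. Cells: HEPG2 CAGA-GFP, 1% FBS DMEM, 18 h at 37 degrees C with 500 pg/mL final TGF-beta. Unstimulated wells served as the full-inhibition control; stimulated DMSO wells = 0%.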
# IL1B secr inh – inflammasome signaling inhibition, IL-1 beta readout; THP-1 LPS/ATP IL-1B secretion, AlphaLISA, 16 h; stronger effect = lower value; activity change, % at 57.5 µM; 360,000 tested, 4.7% active; in the data active means activity change below about -50%; inconclusive means mostly about -30% to -49%; further: on the % scale 0 is the no-effect control and ±100 the full control effect
#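 Secreted IL-1B measured by AlphaLISA bead assay after 16 h compound exposure of THP-1 cells; compounds (final up to 57.5 uM) added 1 h before LPS (250 ng/mL) and ATP (1.25 mM) stimulation; lower signal means less secretion.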
# HT1080 IDH1KD tx – kills HT-1080 cells with IDH1 knockdown; HT-1080 IDH1 knockdown viability, ATP luminescence, 48 h; AID 686971; Potency, µM (doses to about 46.1 µM), for inactives: at the highest dose activity, negative = toxicity, actives largely listed as cytotoxic; 360,000 tested, 2% active;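 further: potency means the concentration at half of the fitted maximal effect; 0% = DMSO wells and -100% = cell-free medium wells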
#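 Using the IDH1-knockdown HT-1080 line run in the same batch and compound series as the NT line, viability after 48 h at 37 °C was determined by CellTiter-Glo luminescence and expressed as % activity.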
# HT1080NT lethal – kills 2HG-producing HT-1080-NT fibrosarcoma cells; HT-1080-NT fibrosarcoma viability, CellTiter-Glo ATP luminescence, 48 h; Potency, µM (doses to about 46.1 µM), for the others: top-dose activity, negative = less viability, most hits filed as cytotoxic; 360,000 tested, 1.6% active;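 further: NT is the 2HG producing partner of a matched IDH1 knockdown line; potency means the concentration at half of the fitted maximal effect; 0% = DMSO-treated cells and -100% = media-only wells without cells; nearly all actives have a fitted effect of over 55% in size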
#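 Read-out is CellTiter-Glo luminescence after 10 minutes at room temperature, following 48 hours' compound treatment of HT-1080-NT cells (750 cells/well, RPMI, 5% FBS, 37 degrees C).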
# Giardia kill – kills Giardia lamblia | Giardia lamblia trophozoite viability | activity change, % at 7.66 µM, hits read low | 340,000 tested, 0.15% active | AID 540267; in the data active means activity change below about -80%; inconclusive means between about -30% and that limit;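 further: parasites exposed to compound for two days anaerobically before the ATP read; on the % scale 0 is the no-effect control and ±100 the full control effect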
#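 Luminescent ATP signal served as the viability read-out, measured 15-30 min after adding ATP detection reagent to trophozoites that had been incubated with compounds for 48 hrs at 37 deg C anaerobically at 100 cells/well.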
# * hit, by the source's call; ? = inconclusive; nt = no result given; [ ] = remark or other dose. Unless noted, the call rests on the fitted dose curve; in most records, active means well fitted curve in the direction sought with a large enough effect; inconclusive means small, poorly fitted or top-dose-only effect, or another doubt; inactive means no such curve, though single readings can be large; an effect the other way counts as inactive or inconclusive.
SMILES,HepG2 tox,TGFb SMAD3 inh,IL1B secr inh,HT1080 IDH1KD tx,HT1080NT lethal,Giardia kill
CC1C(=O)N(Cc2cn(CC3CCCCC3)nn2)CCS(=O)(=O)N1Cc1ccc(-c2ccc(Cl)c(Cl)c2)cc1 (stereo not given),-25.7%,?,13.9,-24.8%,?,nt
Cc1ccc(-c2n[nH]c3c2C(c2cccc(O)c2)N(c2ccc(C(=O)O)cc2)C3=O)cc1 (stereo not given),15.3%,?,44.6,0.0%,29.0%,1.9
OC1(c2cccc(C(F)(F)F)c2)CCN(c2ccc(-c3ccccc3)nn2)CC1,-0.6%,-0.4%,-4.8,6.0%,0.2%,-7.0
COc1ccc(S(=O)(=O)CCC(=O)NCCc2ccc(Cl)cc2)cc1,12.6µM*,?,-1.5,-10.8%,-0.2%[9.24 µM],0.4
O=c1c2sc3nc(N4CCOCC4)c4c(c3c2ncn1-c1ccccc1)CCCC4,-23.2%,-5.5%,-60.3*,-2.8%,-8.8%,15.9
COc1cccc(-n2c(SCC(=O)Nc3sc4c(c3C(N)=O)CCC4)nc3ccccc3c2=O)c1,-0.2%,-2.1%,-23.3,-3.5%,11.5%,-11.9
COc1ccccc1-c1nnc2sc(-c3ccc(N(C)C)cc3)nn12,-19.6%,?,-1.2,0.517µM*,0.92µM*,-19.0
CCOC(=O)c1[nH]c(C)c(C(=O)Nc2ccc(C)c(F)c2)c1C,-35.7%,-12.9%,40.4,3.55µM*,10µM*,-1.7
Cc1cccc2c1NC(=O)C2(O)N1CCCC(C)C1 (stereo not given),2.3%,4.9%,8.9,-26.7%,-5.2%,-0.8
NC(=O)c1nsc(C(=O)N(c2ccccc2F)C(C(=O)NCc2ccc(F)cc2)c2ccc(O)cc2)c1N (stereo not given),-12.9%,?,-100.2*,?,16.4µM*,7.1
O=C1c2ccccc2NC(c2cccc(O)c2)N1NS(=O)(=O)c1ccccc1 (stereo not given),-16.6%,-1.2%,-19.5,-3.1%,-1.3%,13.7
CCOC(=O)/C(=C/C=C1\Sc2cc(C)c(C)cc2N1CC)C(C)=O,-0.3%,119.2%,-92.5*,-5.0%,-7.8%,-6.0
Cc1ccc(C(=O)c2oc3ccccc3c2NC(=O)c2cc(-c3cc(C)ccc3O)n[nH]2)cc1,0.1%,-10.9%,57.8,9.0%,28.7%,-19.1
C=CCC(Nc1ccccc1)C12C=CC(O1)C(C(=O)OC)=C2C(=O)OC (stereo not given),14.1µM*,?,-112.8*,?,?,-9.2
Cc1ccc2c(c1)C1(C(=O)N2)N2CCCC2C(C(=O)c2ccc3ccccc3c2)C12C(=O)Nc1ccccc12 (stereo not given),-182.8%,?,-86.4*,?,?,-17.1
CCCCN(CCCC)CCNC(=O)c1cn(C)c2ccc(S(=O)(=O)N(C)C3CCCCC3)cc2c1=O,-0.5%,-14.6%,-1.8,13.6%,13.3%,4.3
Cc1ccc(NC(=O)CSc2n[nH]c(C)c2[N+](=O)[O-])cc1C,-23.2%,0.0%,3.2,2.2%,0.8%,-23.1
O=C(O)c1cccc(NC(=O)c2ccc(Cl)c(S(=O)(=O)N3CCCCCC3)c2)c1,-2.4%,1.2%,1.9,0.7%,-3.1%,-0.3
O=C(N/C=N/OCc1ccc(Cl)cc1Cl)NOCc1c(Cl)cccc1Cl,17.8µM*,-15.5%,-5.1,16.4µM*,16.4µM*,-12.7
COc1cccc(C2NC(c3cccc(OC)c3O)C(C)C(=O)C2C)c1O (stereo not given),-7.2%,22.6%,48.4,?,?,-6.0
CC1CC(C)CN(C(C(=O)NC2CCCCC2)c2ccnc3ccccc23)C1 (stereo not given),-16.1%,?,-3.8,-18.3%,-3.0%,nt
Fc1ccc(Nc2c3c(nc4ccccc24)CCC3)cc1,-33.2%,?,-95.6*,?,16.4µM*,13.1
O=C(COC(=O)Cn1cnc2ccccc21)Nc1cc2c(cc1Cl)C(=O)c1ccccc1C2=O,-17.7%,-4.4%,17.6,-9.6%,-7.5%,-28.7
COc1c(C)cc(S(=O)(=O)NC2CC(C)(C)NC(C)(C)C2)c(C)c1C,-16.6%,3.3%,-2.8,-0.8%,-1.3%,-9.0
CCCCn1cnc2c1c(=O)n(C)c(=O)n2C,-19.7%,-23.6%,16.7,2.3%,3.0%,-5.3
SMILES,HepG2 tox,TGFb SMAD3 inh,IL1B secr inh,HT1080 IDH1KD tx,HT1080NT lethal,Giardia kill
O=C(N/N=C/C(Cl)=C/c1ccccc1)c1ccccc1F,-4.7%,25.4%,-69.5*,-4.9%,-17.9%,-8.9
O=C(Nc1cccc(F)c1)c1ccc(-c2ccccc2Cl)o1,-43.9%,?,-28.6,0.0%,4.5%,10.4
O=C(COC(=O)c1ccc(Cl)c([N+](=O)[O-])c1)NC1CCCC1,-28.6%,-8.1%,-0.3,1.3%,1.7%,4.3
COc1cc(/C=C2/SC(=O)N(Cc3ccccc3Cl)C2=O)ccc1OCc1ccncc1,10.5%,7.6%,-14.1,10.7%,9.6%,-6.6
CC(Nc1nc(-c2ccc(F)cc2)cs1)c1nc2cc(C(F)(F)F)ccc2n1CCOCCO (stereo not given),-18.3%,-15.4%,1.1,2.9%,9.9%,5.4
O=C(COC(=O)/C=C/C(=O)OCC(=O)NC12CC3CC(CC(C3)C1)C2)NC12CC3CC(CC(C3)C1)C2,-45.1%,0.0%,-93.2*,?,?,0.3
O=C(NCc1ccccn1)c1cc(Cl)ccc1OCc1ccccc1,-14.0%,0.0%,-53.3*,-18.6%,-9.1%,-3.3
CC(=O)Nc1cc(-c2cccc(C(=O)NCCN(C)C)c2)cn2c(-c3ccc(S(C)(=O)=O)cc3)cnc12,-13.4%,-2.9%,-17.1,1.7%,3.8%,nt
COc1ccc(C(=O)NC(Oc2ccccc2)C(Cl)(Cl)Cl)cc1 (stereo not given),-52.6%,2.8%,-2.3,1.0%,3.1%,23.3
CC=Cc1cc(OC)c2c(c1)C(C)C(c1ccc(O)c(OC)c1)O2 (stereo not given),-38.7%,-16.7%,-64.7*,1.6%,-0.6%,-13.5
COc1ccc(/C=C/C(=O)C2(O)CCCCC2)cc1OC,-24.8%,?,-91.4*,?,?,1.3
CCN(CC)S(=O)(=O)c1cc([N+](=O)[O-])ccc1NNC(=O)Nc1ccccc1OC,-21.7%,-13.0%,-20.9,-15.6%,-2.3%,-11.5
COc1cc(OC)c(OC)cc1/C=C1\CCC/C(=C\c2cc(OC)c(OC)cc2OC)C1=O,-13.8%,?,-56.3*,?,?,0.1
CCn1cc([N+](=O)[O-])c(C(=O)Nc2nc3ccc(OC)cc3s2)n1,0.8%,?,-59.3*,-1.0%,?,-14.8
CCN(CCCNC(=O)c1ccc(Sc2ccc(Cl)cc2)c(NC(C)=O)c1)c1cccc(C)c1,-5.8%,?,nt,nt,nt,nt
C=CCN(c1ccccc1)S(=O)(=O)c1cccc(C(=O)O)c1,-1.8%,-1.2%,-6.6,10.7%,8.6%,-11.7
Cc1cc(C(O)c2ncc(-c3ccc(Cl)cc3)[nH]2)ccc1F (stereo not given),-27.2%,-10.2%,-13.0,?,?,nt
COc1cc(C(CCN2CCOCC2)c2c(OC)cc(OC)c3c2OC(=O)CC3c2ccc(N(C)C)cc2)cc(OC)c1OC (stereo not given),-8.8%,-26.2%,1.6,-12.4%,-5.9%,-10.0
Cc1ccc(-n2nc3c(c2NC(=O)c2ccco2)CS(=O)(=O)C3)c(C)c1,1.8%,-10.4%,-4.7,2.1%,0.9%,1.2
OC(c1ccccc1)(c1ccccc1)C1CCN(CCCOc2ccc(F)cc2)CC1,nt,nt,-53.1*,23.1µM*,20.6µM*,nt
